Assay outcomes deposited in PubChem BioAssay by several laboratories.
Most compounds without a hit are left out; they make up all but 1.4% or so of the library.
TPT1 inh: inhibitors of Candida albicans tRNA 2'-phosphotransferase TPT1. recombinant caTPT1, FP RNA substrate dephosphorylation. inhibition, % at 5 µM. actives 0.81% (n = 300,000). AID 1962;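 active means inhibition above the mean of all tested compounds plus 3 SD, set per screening campaign, cut at about 24% in these data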;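 further: plate controls were DMSO alone for no effect and ferristatin control at 100 nM for full effect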
CRFBP-R2 agonist: CRF-BP/CRF-R2 complex agonism. HEK293 CRF-R2/CRF-BP, calcium dye fluorescence (FLIPR); percent of saturating CRF peptide response. activation, % at 13.2 µM. actives 0.46% (n = 350,000). AID 588473;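 active means activation of at least 50%, plus an integration ratio under a set limit after plate pattern correction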;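 further: plate controls were neutral control wells without compound for no effect and CRF at EC100 for full effect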
IDE cell inh: inhibits human insulin-degrading enzyme in HEK cells | P14735 | inhibition, % at 5.59 µM | actives 0.41% (n = 320,000) | FAbetaB cleavage, fluorescence polarization;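 active means percent inhibition above the average of all tested compounds plus 3 SD, set per screening campaign, cut at about 16% in these data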;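 further: IDE supplied by intact live HEK cells; FP after avidin binding of uncleaved biotin substrate so inhibition keeps polarization high; 0% = DMSO wells and 100% = 60 µM reference IDE inhibitor Ii1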
HNF4A DNA FP: change in binding of human HNF4 alpha to DNA; actives 0.3% (n = 360,000); HNF4a-FITC DNA binding, fluorescence polarization, 1 h; P41235; activity change, % at 10 µM; in the data active means activity change above about 30%, passing the limit was not always enough
Target sequence (P41235 whole entry, looked up): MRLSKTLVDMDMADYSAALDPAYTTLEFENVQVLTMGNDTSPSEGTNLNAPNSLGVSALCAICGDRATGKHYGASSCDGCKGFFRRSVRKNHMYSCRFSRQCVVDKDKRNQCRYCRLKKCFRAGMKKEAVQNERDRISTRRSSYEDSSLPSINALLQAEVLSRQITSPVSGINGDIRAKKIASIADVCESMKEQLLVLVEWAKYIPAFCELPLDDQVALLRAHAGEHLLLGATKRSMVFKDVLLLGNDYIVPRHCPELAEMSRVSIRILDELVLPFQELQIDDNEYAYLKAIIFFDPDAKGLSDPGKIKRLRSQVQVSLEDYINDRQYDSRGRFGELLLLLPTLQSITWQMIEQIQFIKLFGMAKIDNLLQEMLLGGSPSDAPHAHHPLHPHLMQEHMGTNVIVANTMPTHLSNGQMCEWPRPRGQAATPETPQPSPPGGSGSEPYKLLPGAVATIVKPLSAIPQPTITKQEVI
IDE cell activ: IDE (human) activation, cell-based. P14735. HEK cells, FAbeta-B cleavage, fluorescence polarization; 0% vehicle, 100% cell-free pure enzyme wells. activation, % at 5.96 µM. actives 0.073% (n = 340,000). AID 493087;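 active means activation above the mean of all tested compounds plus 3 SD, set per screening campaign, cut at about 17% in these data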
TPT1 inh confirm: TPT1 (C. albicans) inhibition, confirmation. shares compounds with TPT1 inh. recombinant caTPT1, fluorescence polarization, RNase T1 coupled. inhibition, % at 5 µM. actives 74% (n = 2,400);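 active means inhibition above the primary screen limit, the mean inhibition of all tested compounds plus 3 SD, cut at about 25% in these data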
RNase T1 counter: blocks Aspergillus oryzae RNase T1, a TPT1 counter-screen. RNase T1 cleavage, fluorescence polarization, 1536-well. shares compounds with TPT1 inh. inhibition, % at 5 µM. actives 83% (n = 2,400);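 active means inhibition above the solvent-only control well mean plus 3 SD, limit set per screening run, cut at about 23% in these data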;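 further: plate controls were DMSO wells with enzyme for no effect and wells without RNase T1 for full effect; inhibitors block cleavage so intact labeled substrate keeps polarization high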
Target sequence (P00651 whole entry, looked up): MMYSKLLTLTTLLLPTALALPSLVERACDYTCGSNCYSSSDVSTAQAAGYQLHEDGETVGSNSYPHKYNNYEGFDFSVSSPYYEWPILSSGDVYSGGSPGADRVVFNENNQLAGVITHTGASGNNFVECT
Starred values were filed as active, the others as inactive; · = not tested or not shown.

SMILES	TPT1 inh	CRFBP-R2 agonist	IDE cell inh	HNF4A DNA FP	IDE cell activ	TPT1 inh confirm	RNase T1 counter
CCCN1C(=O)S/C(=C/c2ccc(N3CCOCC3)o2)C1=O	179.9*	61.0*	8.0	217.0	-89.9	183.4*	165.7*
Cc1ccccc1-n1c(SC(C)C(=O)NCC2CCCO2)nnc1-c1ccncc1 (configuration not stated)	·	-0.1	·	1.3	4.1	·	·
Nc1c(C(=O)O)ccc2c1C(=O)c1ccccc1C2=O	-6.6	-2.2	-1.9	1.1	-0.6	·	·
O=C(Nc1ccc(S(=O)(=O)N2CCCCC2)cc1)c1ccc(Cl)nc1	·	-0.1	-3.0	0.4	0.8	·	·
C=CCN(C(=O)Nc1ccc(OC)cc1)c1nnc(-c2ccncc2)s1	-0.7	1.4	4.3	-0.3	1.9	·	·
COc1ccc(/C=N/NC(=O)c2ccc(O)cc2)cc1CN1CCCc2ccccc21	31.3*	0.3	-1.0	4.6	1.3	39.9*	54.2*
O=C(O)C1Nc2ccc(Br)cc2C2C=CCC12 (configuration not stated)	28.7*	0.6	-4.6	-66.2	5.4	11.4	21.5
COCCn1c(N)c(N(Cc2ccccc2)C(=O)c2ccc(N3CCCC3=O)cc2)c(=O)[nH]c1=O	·	-1.4	·	-4.0	0.8	·	·
Cc1ccc(S(=O)(=O)NC(C)C(=O)OCC(=O)Nc2sccc2C(N)=O)cc1 (configuration not stated)	·	0.6	·	0.3	·	·	·
C=C(C)COc1ccc(-c2[nH]ncc2Oc2ccccc2OC)c(O)c1	-4.0	-5.4	-0.5	-4.0	2.5	·	·
COc1ccccc1/C=C/C=C1N=C(/C=C/c2ccc(Cl)cc2)OC/1=O	40.0*	7.2	6.1	7.0	1.2	123.5*	124.1*
CCOc1cc2sc(N3CCC(C(=O)NCCCN4CCCC4=O)CC3)nc2cc1Br	-3.4	-0.4	-1.1	2.3	-6.7	·	·
COc1ccc(OC)c(NC(=O)c2cccc3c2C(=O)N(C2CCCCC2)C3)c1	-3.5	-0.4	-0.9	0.7	7.2	·	·
CC1CCCCC1NC(=O)C1CCC(CNS(=O)(=O)c2ccccc2)CC1 (configuration not stated)	-1.1	-1.4	-0.1	1.1	1.9	·	·
O=C(Nc1cc(Cl)cc(Cl)c1)Nc1cnccn1	-3.4	0.2	2.1	-1.4	-2.7	·	·
O=C(NN1C(=O)/C(=C/C=C/c2ccco2)SC1=S)c1ccncc1	86.1*	0.2	2.5	-45.7	·	57.7*	36.2*
CCSC1=N/C(=C\C=C2/Oc3ccccc3N2CC)C(=O)S1	138.2*	41.8	19.8*	187.1	-34.7	147.5*	143.2*
Cc1ccccc1NC(=O)COc1coc(CN2CCCc3ccccc32)cc1=O	-0.1	0.1	3.6	-3.7	1.9	·	·
Cc1ccsc1/C=C1/SC(=O)N(CC(=O)N2CCOCC2)C1=O	69.8*	-0.2	5.7	-1.6	-1.2	5.8	8.7
CCOc1ccc(Br)cc1S(=O)(=O)Nc1nc(CN2CCOCC2)nc2sc(C)c(C)c12	31.1*	3.3	3.9	4.8	6.6	27.2*	35.0*
CCN(CC)S(=O)(=O)c1ccc(C(=O)/C=C/c2ccc(-c3ccc([N+](=O)[O-])cc3)o2)cc1	29.9*	28.3	0.9	0.4	4.7	48.8*	53.0*
O=C(Nc1ccc(F)cc1)c1oc2ccccc2c1NC(=O)C1CC1	-0.8	2.3	4.6	0.6	4.7	·	·
COc1cc(-c2cc(=O)c3c(O)cc(O)cc3o2)ccc1O	-0.4	-0.6	9.4	0.4	·	·	·
O=C(Nc1ccccc1)N1CCCN(c2ccc(C(F)(F)F)cn2)CC1	0.4	-0.9	-4.3	-1.4	0.5	·	·
O=C(NCC1CCCCC1)c1cc(Br)ccc1Cl	-0.8	-1.4	5.4	0.4	1.6	·	·
SMILES	TPT1 inh	CRFBP-R2 agonist	IDE cell inh	HNF4A DNA FP	IDE cell activ	TPT1 inh confirm	RNase T1 counter
O=C(Nc1cccc(-c2nc3cccnc3s2)c1)c1cccnc1Cl	0.4	-0.1	10.8	2.1	6.4	·	·
O=C1/C(=C/c2ccc([N+](=O)[O-])cc2)C=C(c2ccccc2)N1c1ccc(O)cc1	3.8	2.6	0.5	-2.7	-1.9	·	·
Cn1cccc1/C=C1\CC(C(C)(C)C)C/C(=C\c2cccn2C)C1=O (configuration not stated)	176.3*	79.0*	2.6	139.9	-6.8	162.0*	149.1*
C=CCNC(=S)Nc1ccccc1-c1nnc2n1CCCCC2	-0.4	1.5	0.4	1.9	-2.7	·	·
Cc1ccc(C2=NC(=O)/C(=C/c3cc(O)c(O)c(Br)c3)S2)cc1	·	0.2	·	-51.6	-4.3	·	·
O=C(COC(=O)C1(c2cccc(F)c2)CCCC1)NCc1ccc2c(c1)OCO2	1.9	-1.9	0.3	1.4	-1.5	·	·
CN(C)c1ccc(/C=C(/NC(=O)c2ccccc2)C(=O)NCCCn2ccnc2)cc1	134.2*	0.3	4.6	13.8	4.9	155.1*	157.2*
Cc1ccc(-c2cc(C(=O)O)c3sc(N4CCCCC4)nc3n2)cc1	27.3*	0.8	8.8	1.2	3.2	5.4	10.2
Cc1ccc(CO/N=C\Cc2snc(Sc3ncc(C(F)(F)F)cc3Cl)c2C#N)cc1	35.2*	4.4	3.7	19.9	2.2	27.0*	34.1*
O=C(O)C1Nc2c(Cl)cc(Cl)cc2C2C=CCC12 (configuration not stated)	33.2*	2.9	-1.7	-58.0	8.6	11.2	16.5
CC(C)N1CCc2c(sc(NC(=O)c3ccc(S(=O)(=O)N4CCOCC4)cc3)c2C(N)=O)C1	36.1*	-2.1	1.4	0.4	4.0	43.1*	55.6*
CN(C)c1ccc(/C=C(\NC(=O)c2ccccc2)C(=O)NCCN2CCOCC2)cc1	28.5*	1.1	9.4	0.6	-1.9	17.4	22.6*
CCCn1c(SCC(=O)Nc2cc(C)on2)n[nH]c1=O	·	-0.8	1.8	-1.7	5.9	·	·
CCN(CC)c1ccc2cc(C(=O)Nc3ccccn3)c(=O)oc2c1	134.6*	262.6*	7.0	31.8	-16.1	109.2*	111.6*
CCOC(=O)c1cc(NC(=O)c2ccc(C)cc2)c(=O)oc1C(F)(F)F	-3.6	-0.1	-1.2	-0.1	3.8	·	·
CCOC(=O)c1c(NC(=O)c2ccc(S(=O)(=O)N3CCOCC3)cc2)sc2c1CCN(C(C)C)C2	6.0	19.0	-5.6	10.3	10.6	·	·
Cc1cc(=O)n2c(n1)NC(Nc1cccc(C)c1C)=NC2c1ccccc1 (configuration not stated)	0.1	-1.4	3.1	1.1	1.0	·	·
CC1(C(=O)NS(=O)(=O)c2cccc(OC(F)F)c2)CCN1C(=O)Cc1ccsc1 (configuration not stated)	·	·	·	-0.2	·	·	·
N#CCc1ccc(Oc2ncc(C(F)(F)F)cc2Cl)cc1	0.3	0.5	5.1	0.9	5.4	·	·
CC(=O)N1CCc2cc(S(=O)(=O)CCC(=O)NCc3ccc(F)cc3)ccc21	3.1	-1.0	-5.3	-1.9	7.2	·	·
